In PubChem BioAssay (Tox21):
Results filed as inconclusive are left out. A call without a number means that no potency is given here. Unmarked numbers belong to inactive results. Activity calls are given as the source filed them. Unless noted, calls follow the shape of the dose curve; as a rule, active = well fitted curve in the direction sought with a large enough effect in the repeat runs; inconclusive = weak or mixed curves; inactive = no such curve, though single readings can be large; an effect the other way counts as inactive or inconclusive.

Key:
[1] = qHTS assay to identify aromatase inhibitors - cell viability counter screen (AID 743084);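 also: cells stimulated with testosterone during compound exposure; nearly all actives have a fitted effect of over 55% in size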; also: potency is read from the fitted curve at half-maximal effect
[2] = target: Aryl hydrocarbon receptor (Homo sapiens) (UniProt P35869); experiment: qHTS assay to identify small molecule that activate the aryl hydrocarbon receptor (AhR) signaling pathway (AID 743085); also: nearly all actives have a fitted effect of over 15% in size; also: potency is read from the fitted curve at half-maximal effect;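 as to activation: HG2L7.5c1 human HepG2 liver cells with stably integrated DRE-driven firefly reporter; series mostly up to about 70 µM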
Summary of the method: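 Cell line HG2L7.5c1 (human hepatoma, 20× DRE-luc). Plated, 5 h 37C, compound/DMSO added, 24 h 37C. CellTiter-Fluor 30 min 37C → fluorescence; then ONE-Glo 30 min RT → luminescence.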

[3] = qHTS assay to identify small molecule that activate the aryl hydrocarbon receptor (AhR) signaling pathway - cell viability counter screen (AID 743086); also: nearly all actives have a fitted effect of over 45% in size; also: potency is read from the fitted curve at half-maximal effect
Summary of the method: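 HepG2-AhR-luc (HG2L7.5c1) cells, 4000/well, treated 24 h at 37 C with compound; viability measured as CellTiter-Fluor fluorescence after 30 min in the same wells as the luciferase read.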

[4] = target: Peroxisome proliferator-activated receptor gamma (Homo sapiens) (UniProt P37231); experiment: qHTS assay to identify small molecule agonists of the peroxisome proliferator-activated receptor gamma (PPARg) signaling pathway (AID 743094; active = well fitted activation curve with a large enough effect in the signal ratio in the repeat runs, not every such curve was filed as active; the % refers to the signal ratio; also: potency is read from the fitted curve at half-maximal effect)
Summary of the method: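 Fluorescence-based beta-lactamase readout in HEK293H PPARg UAS-bla cells after 17 h compound exposure (37C) and 1 h B/G FRET substrate incubation at room temperature.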

[5] = qHTS assay to identify small molecule phospholipidosis (PLD) inducers (AID 1259344; active = well fitted curve in the direction sought with a large enough effect; an effect the other way counts as inactive or inconclusive)
Summary of the method: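 Read-out is LipidTOX Red fluorescence (ex 595/em 615) imaged in HepG2 cells after 24 h compound exposure at 37 C, with Hoechst nuclear counterstain (ex 352/em 461) allowing per-cell normalisation.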

[6] = target: Nuclear receptor subfamily 1 group I member 2 (Rattus norvegicus) (UniProt Q9R1A7); experiment: Rat pregnane X receptor (rPXR) activation by small molecules, qHTS assay (AID 1346983); conditions: rPXR luciferase reporter cells, One-Glo luminescence, 24 h; max activation: hits give high values; also: nearly all actives have a fitted effect of over 20% in size; also: potency is read from the fitted curve at half-maximal effect
Summary of the method: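 Cell-based rPXR activation assay: rPXR cells, 2,000 per well, rested 5hr at 37 C, then exposed to compounds in DMSO for 24 hr at 37 C. Luciferase activity read by One-Glo luminescence after 30 min at room temperature.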

[7] = target: Nuclear receptor subfamily 1 group I member 2 (Homo sapiens) (UniProt O75469); experiment: Human pregnane X receptor (PXR) activation by small molecules, qHTS assay (AID 1346985); also: nearly all actives have a fitted effect of over 40% in size; also: potency is read from the fitted curve at half-maximal effect
Summary of the method: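 DPX-2 cells (HepG2 co-transfected with a PXR response element and a CYP3A4-promoter luciferase construct) were seeded at 2,000 per well, rested 5 hr at 37C, then exposed to DMSO-dissolved compounds for 24 hr. Activation was read as luciferase luminescence.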

[8] = target: Nuclear receptor subfamily 1 group I member 2 (Homo sapiens) (UniProt O75469); experiment: CYP3A4 induction through human pregnane X receptor (PXR) by small molecules, qHTS assay (AID 1346984); also: nearly all actives have a fitted effect of over 40% in size; also: potency is read from the fitted curve at half-maximal effect
Summary of the method: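 After 24 h at 37C with compound, DPX-2 cells (HepG2, co-transfected PXR response element and CYP3A4 promoter-luciferase) got 3uM final P450-Glo Luciferin-IPA for 3 h; One-Glo luminescence followed.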

Chain of Aryl hydrocarbon receptor (Homo sapiens) (P35869 whole entry, looked up): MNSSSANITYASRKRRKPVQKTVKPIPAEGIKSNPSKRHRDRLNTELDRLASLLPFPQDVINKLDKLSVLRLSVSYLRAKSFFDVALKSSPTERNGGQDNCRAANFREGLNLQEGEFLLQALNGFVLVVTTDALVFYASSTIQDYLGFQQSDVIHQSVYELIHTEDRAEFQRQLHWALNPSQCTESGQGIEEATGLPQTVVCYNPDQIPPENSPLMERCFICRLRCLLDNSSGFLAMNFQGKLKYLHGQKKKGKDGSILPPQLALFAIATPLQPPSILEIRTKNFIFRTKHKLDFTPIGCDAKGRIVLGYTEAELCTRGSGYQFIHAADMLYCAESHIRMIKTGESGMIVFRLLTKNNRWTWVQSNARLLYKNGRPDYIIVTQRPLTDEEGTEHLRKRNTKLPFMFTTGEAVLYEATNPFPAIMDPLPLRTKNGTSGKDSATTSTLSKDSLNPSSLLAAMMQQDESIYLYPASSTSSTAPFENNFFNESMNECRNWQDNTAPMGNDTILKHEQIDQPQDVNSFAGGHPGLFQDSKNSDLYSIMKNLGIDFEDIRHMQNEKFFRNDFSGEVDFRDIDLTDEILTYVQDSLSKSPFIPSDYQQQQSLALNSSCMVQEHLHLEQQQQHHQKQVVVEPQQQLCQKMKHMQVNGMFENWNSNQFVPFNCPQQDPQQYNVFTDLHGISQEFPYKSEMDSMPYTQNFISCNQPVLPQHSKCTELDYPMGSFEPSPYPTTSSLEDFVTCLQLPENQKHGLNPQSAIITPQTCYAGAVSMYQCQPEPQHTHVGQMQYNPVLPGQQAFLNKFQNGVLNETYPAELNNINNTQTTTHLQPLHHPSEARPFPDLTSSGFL
Chain of Peroxisome proliferator-activated receptor gamma (Homo sapiens) (P37231 whole entry, looked up): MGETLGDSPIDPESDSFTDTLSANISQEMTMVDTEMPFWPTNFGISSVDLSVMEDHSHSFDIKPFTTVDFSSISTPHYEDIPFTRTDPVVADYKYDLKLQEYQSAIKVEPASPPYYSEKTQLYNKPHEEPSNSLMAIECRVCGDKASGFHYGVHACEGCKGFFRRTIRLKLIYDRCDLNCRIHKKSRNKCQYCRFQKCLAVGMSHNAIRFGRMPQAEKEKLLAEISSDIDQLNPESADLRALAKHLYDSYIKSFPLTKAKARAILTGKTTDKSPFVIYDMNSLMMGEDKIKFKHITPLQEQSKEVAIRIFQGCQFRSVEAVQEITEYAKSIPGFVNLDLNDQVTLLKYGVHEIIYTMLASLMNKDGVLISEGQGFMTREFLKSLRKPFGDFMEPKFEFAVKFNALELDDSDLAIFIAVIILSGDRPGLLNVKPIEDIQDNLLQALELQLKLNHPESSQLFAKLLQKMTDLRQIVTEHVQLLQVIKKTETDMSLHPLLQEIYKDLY
Chain of Nuclear receptor subfamily 1 group I member 2 (Rattus norvegicus) (Q9R1A7 whole entry, looked up): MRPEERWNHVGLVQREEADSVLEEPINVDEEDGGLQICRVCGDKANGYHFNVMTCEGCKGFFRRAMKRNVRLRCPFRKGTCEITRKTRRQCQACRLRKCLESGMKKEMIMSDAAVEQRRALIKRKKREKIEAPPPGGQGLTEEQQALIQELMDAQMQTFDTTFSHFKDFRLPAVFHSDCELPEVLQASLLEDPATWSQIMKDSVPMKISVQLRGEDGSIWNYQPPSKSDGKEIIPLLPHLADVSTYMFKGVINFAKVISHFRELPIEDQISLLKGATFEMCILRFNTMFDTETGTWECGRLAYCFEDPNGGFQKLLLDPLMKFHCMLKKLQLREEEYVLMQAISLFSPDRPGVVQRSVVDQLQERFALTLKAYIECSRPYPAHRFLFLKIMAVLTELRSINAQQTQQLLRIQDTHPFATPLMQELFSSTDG

Compound	Potency [1]	Potency [2]	Potency [3]	Potency [4]	Potency [5]	max activation [6] [%]	Potency [7]	Potency [8]	Potency [6]
CC(C)(CO)[C@@H](O)C(=O)NCCC(=O)NCCSSCCNC(=O)CCNC(=O)[C@H](O)C(C)(C)CO	inactive	inactive	inactive	inactive	inactive	-1.96	inactive		
O=C(/C=C/c1cccc(F)c1)NC1CC1	inactive	inactive	inactive	inactive	inactive		10 µM (active)	inactive	
Cc1cc(O)c2c(c1)O[C@@]1(C)CC[C@H]3C(C)(C)CCCC34CO[C@@H]2[C@H]41 (some centres undefined)	29.8 µM (active)	inactive	inactive		inactive		2.82 µM (active)	inactive	
CC1=C(/C=C/C(C)=C/C=C/C(C)=C/C(=O)Oc2c(C)c(C)c3c(c2C)CC[C@@](C)(CCC[C@H](C)CCC[C@H](C)CCCC(C)C)O3)C(C)(C)CCC1	inactive	inactive	inactive	inactive	inactive		inactive	inactive	
CC1(C)S[C@@H]2[C@H](NC(=O)C(C(=O)O)c3ccsc3)C(=O)N2[C@H]1C(=O)O (some centres undefined)	inactive	inactive	inactive	inactive	inactive		inactive	inactive	
CCC(=O)OCC(=O)[C@@]1(OC(=O)CC)[C@H](C)C[C@H]2[C@H]3[C@H]([C@@H](O)C[C@@]21C)[C@@]1(C)C=CC(=O)C=C1C[C@H]3Cl	inactive	inactive	inactive	inactive	inactive		inactive		3.98 µM (active)
CC(C(=O)O)c1ccc(N2Cc3ccccc3C2=O)cc1 (centres undefined)	inactive	0.0596 µM (active)	inactive	inactive	inactive		inactive	inactive	
CC(C)CN(C[C@@H](OP(=O)(O)O)[C@H](Cc1ccccc1)NC(=O)O[C@H]1CCOC1)S(=O)(=O)c1ccc(N)cc1	inactive	inactive	inactive		inactive		10 µM (active)	inactive	
CC1=C[C@H](O)CC(C)(C)[C@H]1/C=C/C(C)=C/C=C/C(C)=C/C=C/C=C(C)/C=C/C=C(C)/C=C/C1=C(C)C[C@@H](O)CC1(C)C	inactive	inactive	inactive		inactive		inactive	inactive	
CC(C)(C)c1ccc(CN2CCN(C(c3ccccc3)c3ccc(Cl)cc3)CC2)cc1 (centres undefined)	inactive	inactive	inactive	inactive	inactive		inactive	inactive	
Cc1ncc(C[n+]2csc(CCOP(=O)(O)OP(=O)(O)O)c2C)c(N)n1	inactive	inactive	inactive	inactive	inactive		inactive	inactive	
CC(C)C(=O)OCC(=O)[C@@]12O[C@H](C3CCCCC3)O[C@@H]1C[C@H]1[C@@H]3CCC4=CC(=O)C=C[C@]4(C)[C@H]3[C@@H](O)C[C@@]12C	inactive	inactive	inactive	inactive	inactive		0.631 µM (active)		
Cc1cccc(C)c1Nc1ncccc1C(=O)O	inactive	29.8 µM (active)		inactive	inactive			inactive	
CCC(=O)NS(=O)(=O)c1ccc(-c2c(-c3ccccc3)noc2C)cc1	inactive	inactive	inactive		inactive				
COc1ccc(CCNC[C@H](O)c2ccc(O)cc2)cc1OC	inactive		inactive	inactive	inactive		inactive	inactive	
CC(=O)O[C@H]1C(=O)[C@@]2(C)[C@H]([C@H](OC(=O)c3ccccc3)[C@]3(O)C[C@H](OC(=O)[C@H](O)[C@@H](NC(=O)c4ccccc4)c4ccccc4)C(C)=C1C3(C)C)[C@]1(OC(C)=O)CO[C@@H]1C[C@@H]2O	6.68 µM (active)	inactive		inactive	inactive		15.8 µM (active)	6.31 µM (active)	
C#CCOc1ccc2c(C)cc(=O)oc2c1	inactive		inactive	inactive	inactive			inactive	
Cc1cc(-n2c(=O)[nH]c(=O)n(C)c2=O)ccc1Oc1ccc(S(=O)(=O)C(F)(F)F)cc1	inactive	inactive	inactive		inactive				
CC(C)(C)C(=O)OCOC(=O)[C@@H]1N2C(=O)[C@@H](N=CN3CCCCCC3)[C@H]2SC1(C)C		inactive	inactive	inactive	inactive		inactive	inactive	
Cn1c(O)c(N=NC(N)=S)c2ccccc21		1.06 µM (active)	2.98 µM (active)	21.3 µM (active)	inactive		14.1 µM (active)	inactive	
CS(=O)(=O)OCCCNCCCOS(C)(=O)=O	inactive	inactive	inactive		inactive				
O.O=C([O-])CC([S-])C(=O)[O-].[Au+].[Na+].[Na+] (centres undefined)	inactive	inactive			inactive				
